According to PubChem BioAssay (EPA / NIEHS):
Calls of active or inactive are those of the source. How the source made its calls: active means hit-call score of the fitted dose curve at least 0.9, where 1 is the maximum; inactive means score below 0.9.

The compounds below were run on Glutamate-cysteine ligase regulatory (GCLM), GCLM (gene 2730) (assay: LTEA_HepaRG_GCLM: Life Technologies and Expression Analysis (LTEA) Assay for Glutamate-cysteine ligase regulatory (GCLM) using HepaRG (AID 2283500)). Conditions: mRNA level, 48 h; actives raise or lower the signal.
Protocol: LTEA_HepaRG is a cell based, multiplexed-readout assay that uses HepaRG, a human liver cell line, with measurements taken at 48 hours after chemical dosing on a 96-well plate.LTEA_HepaRG_GCLM is one of 102 assay component(s) measured in the LTEA HepaRG cell culture assay. It is a marker of Cell proliferation, survival, death.Data from the assay component LTEA_HepaRG_GCLM was analyzed into 1 endpoint. This assay endpoint, LTEA_HepaRG_GCLM, was analyzed with bidirectional fitting relative to DMSO as the negative control and baseline of activity. Using a type of inducible reporter, measures of mRNA induction for gain or loss-of-signal activity can be used to understand regulation of transcription factor activity. To generalize the intended target to other relatable targets, this assay endpoint is annotated to the ligase intended target family, where the subfamily is C-N ligase.
A total of 1060 chemcials from the ToxCast library were tested in eight-point concentration-response experiments. Cell culture and cytotoxicity assays were conducted at Thermo Fisher Scientific's Custom Services facility (Madison, WI). A single lot of human HepaRG cells (Thermo Fisher Scientific, Frederick, MD) was used for the cell culture experiments. 96-well format collagen type I coated plates of human HepaRG cells were prepared using established methods. Briefly, cryopreserved HepaRG cells were thawed, plated at a density of approximately 100,000 cells/well in HepaRG Thaw, Plate, and General Purpose media (HPRG770, Thermo Fisher Scientific), and incubated for 48 hours. 0.5% DMSO was selected as vehicle control to balance the requisite need of DMSO in HepaRG cultures to maintain differentiation (for example, baseline metabolism, proportions of hepatocytes vs. cholangiocytes), while enabling further hepatic receptor pathway activation (for example, PXR and CAR) in response to chemical exposure. 48 hours after plating, the culture medium was replaced with HepaRG Serum-Free Incudtion Media. Cells were exposed to each test chemical in duplicate and maintained in CO2 incubators for another 48 hours. Chemical plates were thawed to room temperature and 200x concentrations of treatment groups were prepared. 8-point conentration-reponse curves were made with the highest exposure at 100 uM, followed by half-log dilutions, all in 0.5% DMSO. Each test plate contained variouse controls, induction positive controls (1mM phenobarbital), cytotoxicity positive controls ([…] aflatoxin B1), vehicle controls (0.5% DMSO), and total lysis controls (0.5% DMSO). Cell morphology images were taken using an Essen IncuCyte FLR automated microscope, with six 96-well plates imaged in about 24 minutes. Images were captured and exported and JPEG files. Spent culture media was transfered to black-well plates for the LDH assay, and remaining media was sorted at -80 C for later use. Cells were treated with RLT buffer and frozen until shipped for gene expression analysis. Total RNA was isolated from the cell suspension in 75 uL of Buffer RLT (Qiagen, Germantown, MD 20874) by Quintiles/Expression Analysis (Durham, NC) using a custom isolation procedure. Total RNA from each plate well was transferred to a preamplification plate. Fluidigm's 96.96 Dynamic ArrayTM (Fluidigm, Amsterdam, the Netherlands) technology was used for gene expression analyses by quantitative reverse transcription polymerase chain reaction (qRT-PCR, performed by Quintiles/Expression Analysis, Durham, NC)89. Standard TaqManTM Assays (Applied Biosystems/ThermoFisher Scientific, Foster City, CA) were used to assess the expression of 93 genes selected based on their selectivity and sensitivity to important hepatic receptors known to be modulated by environmental chemicals; importance in human hepatocyte functionality; and hepatotoxicity. […]

AC50, active:
Cc1c2ccccc2c(C)c2c1ccc1ccccc12 50 µM
CC1(C)NC(=O)N(c2ccc([N+](=O)[O-])c(C(F)(F)F)c2)C1=O 70.9 µM
Cc1ccc2oc(CN(Cc3ccccc3)C(=O)Nc3c(F)cc(F)cc3F)c(-c3ccc(Cl)cc3)c2c1 44.2 µM
c1ccc(C[n+]2cccc3ccccc32)cc1 62.7 µM
Cc1oc2c(NC(=O)c3c(Cl)cccc3Cl)cccc2c1C(C)(C)O 50 µM
COc1ccc2cc(S(=O)(=O)N[C@H](CC(=O)N[C@H](Cc3ccc(CN4[C@H](C)CCC[C@@H]4C)cc3)C(=O)N(C)C(C)C)c3ccc4c(c3)OCO4)ccc2c1 78 µM

outcome, inactive:
CC[C@@H]1C[C@H](N(Cc2cc(C(F)(F)F)cc(C(F)(F)F)c2)C(C)=O)c2cc(C(F)(F)F)ccc2N1C(=O)OC(C)C
CCO[Si](CCCNC(N)=O)(OCC)OCC
CCCCCCCCOC(=O)c1cc(O)c(O)c(O)c1
O=c1ccc2ccccc2o1
Oc1ccccc1
CN1C(=O)N(c2ccccc2Br)Cc2cnc(Nc3ccc4c(c3)OCC(CO)O4)nc21 (stereo not given)
CC(C)(c1cc(Br)c(O)c(Br)c1)c1cc(Br)c(O)c(Br)c1
CCCC(=O)OCCC(C)C
c1ccc2n[nH]nc2c1
CCCCCCCCOc1ccc(C(=O)c2ccccc2)c(O)c1
Cc1ncc(CO)c(CO)c1O
COc1cccc([C@H](O)C2CCN(CCc3ccc(F)cc3)CC2)c1OC
CC/C(=C(/CC)c1ccc(O)cc1)c1ccc(O)cc1
O=c1[nH]sc2ccccc12
O=C(OCCCCCCOC(=O)c1ccccc1)c1ccccc1
CCOC(=O)O[C@H](C)OC(=O)c1ccc2c(c1)cc(C(=O)NC1CCN(C(C)C)CC1)n2Cc1cc(-c2ccc(Cl)s2)on1
Cc1occc1C(=O)Nc1ccc(C(=O)N2CCC(F)(F)/C(=C\C(=O)N3CCC(N4CCCCC4)CC3)c3ccccc32)cc1
COCC(C)OCC(C)OCC(C)O (stereo not given)
Cc1cc2c(cc1C(F)(F)F)N(C(=O)Nc1ccc(Oc3cccnc3C)nc1)CC2
Oc1ccc2ccccc2c1
O=C(Nc1ccc(Cl)cc1)Nc1ccc(Cl)c(Cl)c1
CCCCCCCCCC(=O)O
CCCOC(=O)c1cc(O)c(O)c(O)c1
CCN(CC)C(=O)c1cc(S(=O)(=O)Cc2ccccc2)c(N2CCC(c3ccccc3)CC2)cc1N(CC)CCN(C)C
CCN(Cc1cccc(S(=O)(=O)O)c1)c1ccc(C(=C2C=CC(=[N+](CC)Cc3cccc(S(=O)(=O)O)c3)C=C2)c2ccccc2S(=O)(=O)[O-])cc1
Clc1cc(Cl)c2c(c1)N=C1CCCCCN1C2
CCCCCCCCCCCCO
CCCCCCCCCCCO
CCCCCCCC[Si](OCC)(OCC)OCC
CCCCCc1ccc(N)cc1
O=C=NCCCCCCN=C=O
CCCCOC(=O)c1ccc(O)cc1
CC[C@H](NC(=O)c1cc(F)ccc1NS(=O)(=O)c1cccc2cccnc12)c1ccccc1
CCCCCCCCN(C)CCCCCCCC
